SMN2 splice enh: qHTS Assay for Enhancers of SMN2 Splice Variant Expression; 210,000 compounds, 2.8% hits; HEK293 SMN2-luciferase splicing reporter, luminescence, 30-36 h; Potency, µM (top dose mostly 46.1 µM), for inactives: at the highest dose activity change, positive = activation, hits mostly activators; also: % of control where 0% means no effect; nearly all actives have a fitted effect of over 55% in size
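HEK293 cells carry an SMN2 […]–luciferase reporter in which exon 7 inclusion puts luciferase in frame. Cells were plated 10-12 h before compound addition, then incubated 30-36 h at 37C. ONE-Glo luminescence was read; sodium butyrate at 4.5 mM final served as control.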
ELG1 repair inh: qHTS screen for small molecules that inhibit ELG1-dependent DNA repair in human embryonic kidney (HEK293T) cells expressing luciferase-tagged ELG1; 330,000 compounds, 2.3% hits; Potency, µM (top dose mostly 46.1 µM), for inactives: at the top dose activity change, negative = inhibition, usual class: inhibitors; HEK293T ELG1-luciferase reporter, luminescence, 16 h; DNA damage induced by 5-fluorouridine; also: % is scaled to controls: 0 for no effect and ±100 for the full control effect; nearly all actives have a fitted effect of over 55% in size
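Overnight (16 hr) co-exposure of 2,000 cells/well to 5-fluorouridine and compound at 37 °C preceded detection. Luciferase was quantified via ONE-Glo luminescence; loss of signal denotes inhibition.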
Rab9 promoter act: qHTS Assay for Rab9 Promoter Activators | Huh7 Rab9 promoter-luciferase reporter, luminescence, 24 h | Potency, µM (series often up to 9.22 µM), inactives show at the top dose activation, negative = inhibition, most hits filed as activators | 320,000 compounds, 2.8% hits | AID 485297, 2010; also: % of control where 0% means no effect; nearly all actives have a fitted effect of over 60% in size
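Luciferase signal after 10 min detection reagent at ambient indicates Rab9 promoter upregulation; stably transfected Huh7 cells were treated 24 h with compound in DMSO at 37 °C, 5% CO2.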
ELG1 genotoxic: qHTS screen for small molecules that induce genotoxicity in human embryonic kidney (HEK293T) cells expressing luciferase-tagged ELG1; AID 504466, 2011; Potency, µM (titrated, usually from 46 µM), for the others: at the highest dose activity change, positive = activation, usual class: activators; HEK293T ELG1-luciferase reporter, luminescence, 16 h; 330,000 compounds, 1.3% hits; also: % of control where 0% means no effect; nearly all actives have a fitted effect of over 60% in size
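Quantitative HTS format in 1536-well plates. HEK293T ELG1-luciferase reporter cells receive test compound and are incubated 16 hr at 37 °C, 5% CO2; ONE-Glo added, 30 min room temperature, then luminescence read.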
FLuc counter: qHTS profiling assay for firefly luciferase inhibitor/activator using purifed enzyme and Km concentrations of substrates (counterscreen for miR-21 project); 360,000 compounds, 6.9% hits; purified FLuc, Km substrates, luminescence inhibition; Potency, µM (doses to about 57.5 µM), for the others: at the top dose activity change, negative = inhibition, hits mostly inhibitors; Luciferin 4-monooxygenase (Photinus pyralis), P08659;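 also: plate controls were vehicle for no effect and reference inhibitor for full effect; nearly all actives have a fitted effect of over 55% in size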
Target sequence (P08659 whole entry, looked up): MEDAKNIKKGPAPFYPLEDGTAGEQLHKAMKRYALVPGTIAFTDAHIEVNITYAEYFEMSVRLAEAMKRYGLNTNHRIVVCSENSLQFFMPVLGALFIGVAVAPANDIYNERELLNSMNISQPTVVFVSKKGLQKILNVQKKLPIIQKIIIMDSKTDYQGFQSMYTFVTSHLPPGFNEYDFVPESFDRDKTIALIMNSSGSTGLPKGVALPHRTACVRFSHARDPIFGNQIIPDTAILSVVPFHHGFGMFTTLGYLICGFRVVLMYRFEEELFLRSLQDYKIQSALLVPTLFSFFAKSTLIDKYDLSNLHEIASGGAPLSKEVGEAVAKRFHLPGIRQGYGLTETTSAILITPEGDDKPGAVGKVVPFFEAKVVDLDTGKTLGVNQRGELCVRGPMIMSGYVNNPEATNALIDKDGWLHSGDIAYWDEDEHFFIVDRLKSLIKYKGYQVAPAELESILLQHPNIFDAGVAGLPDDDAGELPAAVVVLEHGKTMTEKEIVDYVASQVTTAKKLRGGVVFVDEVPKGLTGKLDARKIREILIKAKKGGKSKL
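Purified P. pyralis luciferase, 10 nM final, with Km-level 10 uM D-luciferin and 10 uM ATP in 50 mM Tris acetate pH 7.5, 10 mM Mg acetate, 0.01% Tween-20, 0.05% BSA; 6-point qHTS titration about 60 µM downward; luminescence read.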
NPC1 promoter act: qHTS Assay for NPC1 Promoter Activators; Huh7 NPC1 promoter luciferase reporter, 24 h; Potency, µM (top dose mostly 9.22 µM), for inactives: at the highest dose activation, actives largely listed as activators; 320,000 compounds, 2.4% hits; also: % of control where 0% means no effect; nearly all actives have a fitted effect of over 60% in size
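NPC1 promoter–luciferase Huh7 cells; 24 h compound; luminescence.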
An asterisk follows results filed as active; ? = inconclusive; . = not tested or not shown. In the library only some 9.3% were active in any assay of this set; here they are far more common. Calls follow the shape of the dose curve; as a rule, active = well fitted curve in the direction sought with a large enough effect; inconclusive = small, poorly fitted or top-dose-only effect, or another doubt; inactive = no such curve, though single readings can be large; an effect the other way counts as inactive or inconclusive. Potency is read from the fitted curve at half-maximal effect.

SMILES	SMN2 splice enh	ELG1 repair inh	Rab9 promoter act	ELG1 genotoxic	FLuc counter	NPC1 promoter act
Nn1c(SCC(=O)N2CCCCCC2)nnc1-c1ccco1	.	1%	?	-2%	2%	-4%
O=C(NCCc1ccccc1)c1ccc(=O)oc1	22%	17%	0%	0%	0%	-1%
CO/N=C/c1ccc(N2CCCC2)c([N+](=O)[O-])c1	-28%	-5%	20%	-1%	17µM*	9%
COc1cccc(CNC(=O)CCn2cnc3ccccc3c2=O)c1	.	.	.	.	-8%	.
O=[N+]([O-])c1cccnc1S(=O)(=O)c1ccccc1	.	-19%	-44%	12%	5%	-20%
COc1ccc(OCC(=O)Nc2nc3ccccc3[nH]2)cc1	18%	?	?	21µM*	4.8µM*	?
CCN1C(=O)[C@H]2[C@H]3CN=C(SCc4ccc(C#N)cc4)N3[C@@](Cc3ccccc3)(C(=O)OC)[C@H]2C1=O	.	-1%	.	2%	.	.
COc1ccc(/C=N/Nc2ccccc2C(=O)O)cc1Cn1cc([N+](=O)[O-])cn1	.	13%	22%	12%	19µM*	27%
Cc1c(O)cc2c(c1O)C(=O)CC(c1ccccc1)O2 (stereo not given)	.	4%	-2%	3%	-19%	1%
Cc1cccc(OCCN2C(=O)c3ccccc3C2=O)c1	19%	?	3.5µM*	?	24µM*	27%
CC1CN(C(=O)CN2C(=O)NC3(CCCCCC3)C2=O)CC(C)O1 (stereo not given)	-12%	2%	-8%	0%	0%	-1%
Cc1c(C(=O)OCCOc2ccccc2)[nH]c2c1C(=O)CC(c1ccccc1)C2 (stereo not given)	-19%	.	.	.	4%	.
CC1=NC(=O)C(N=Nc2cccc(O)c2)N1c1ccccc1 (stereo not given)	-11%	?	7%	15µM*	6.7µM*	-6%
COC(=O)C1=C(C)NC(C)=C(C(=O)OC)C1/C=C/c1ccccc1	26%	?	-1%	16µM*	1%	-2%
CC(=O)Oc1ccc(C(=O)Nc2cccc(C(=O)c3cccc(NC(=O)c4ccc(OC(C)=O)cc4)c3)c2)cc1	4%	23µM*	-6%	-6%	-10%	-7%
CCN(CC)S(=O)(=O)c1ccc2c(c1)N(CC(=O)NCCCN1CCN(c3cc(Cl)ccc3C)CC1)C(=O)CO2	-10%	.	.	.	4%	.
CCC(CC)C(=O)NCCc1cc2ccc(C)cc2[nH]c1=O	-14%	9%	-2%	0%	0%	-1%
COC(=O)c1c(C)[nH]c(O)c1C=Nc1ccc(C(C)C)cc1	14%	?	?	?	8.5µM*	?
Cc1nc2sc(C(=O)OC(C)C)c(N)c2c(C)c1C	28%	?	4.5µM*	14%	-18%	-20%
CC1(C)CC(=O)c2sc(NC(=O)CCS(=O)(=O)c3ccccc3)nc2C1	-15%	?	-10%	-20%	0%	6%
O=Cc1ccccc1OCc1ccc2c(c1)OCO2	.	?	12%	13µM*	1.3µM*	13%
CCCCOc1ccc(/C=N/NC(=O)c2csc(C)c2C)cc1	-5%	?	-2%	-4%	?	20%
